Measured values taken from the supplement of paper PMC9694430.
Structures can show the parent of a compound that is named as a salt.

Legend:
Assay in all cases: thermal shift delta Tm vs DMSO control; higher = stronger stabilization (binding)
Details in all cases: 12.5 µM; protein concentration 2 µM
LOC_OS01G01410-cb001 = system: LOC_OS01G01410-cb001
Outline: (§1)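 Heating from 25°C to 95°C at 0.05°C/s, fluorescence was recorded for 19.5 μl wells of 2 μM E. coli-expressed, purified rice kinase domain in 100 mM potassium phosphate pH 7.5, 150 mM NaCl, 10% glycerol and 5 × SYPRO Orange with compound in DMSO. Boltzmann fits gave melting temperatures for this differential scanning fluorimetry assay. The shift reported is the mean of three replicates against the DMSO-only protein.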

LOC_OS01G02750-cb003 = system: LOC_OS01G02750-cb003
Outline: as §1

LOC_OS01G10900-cb004 = system: LOC_OS01G10900-cb004
Outline: as §1

LOC_OS01G13800-cb001 = system: LOC_OS01G13800-cb001
Outline: as §1

LOC_OS01G14860-cb001 = system: LOC_OS01G14860-cb001
Outline: as §1

LOC_OS01G21960-cb002 = system: LOC_OS01G21960-cb002
Outline: as §1

LOC_OS01G39600-cb002 = system: LOC_OS01G39600-cb002
Outline: as §1

LOC_OS01G48390-cb002 = system: LOC_OS01G48390-cb002
Outline: as §1

LOC_OS01G51400-cb002 = system: LOC_OS01G51400-cb002
Outline: as §1

LOC_OS01G52050-cb004 = system: T1, LOC_OS01G52050-cb004
T1 sequence (whole entry): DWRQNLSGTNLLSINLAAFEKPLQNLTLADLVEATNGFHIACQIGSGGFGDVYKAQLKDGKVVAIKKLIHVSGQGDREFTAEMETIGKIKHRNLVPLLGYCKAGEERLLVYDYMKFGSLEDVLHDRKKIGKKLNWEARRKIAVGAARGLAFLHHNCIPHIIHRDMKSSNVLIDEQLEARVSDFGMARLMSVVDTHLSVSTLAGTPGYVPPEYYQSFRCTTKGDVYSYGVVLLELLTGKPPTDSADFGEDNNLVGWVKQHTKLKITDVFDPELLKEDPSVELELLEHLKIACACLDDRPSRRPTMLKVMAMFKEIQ
Outline: as §1

LOC_OS01G57100-cb003 = system: LOC_OS01G57100-cb003
Outline: as §1

LOC_OS01G60330-cb001 = system: LOC_OS01G60330-cb001
Outline: as §1

LOC_OS01G60700-cb002 = system: LOC_OS01G60700-cb002
Outline: as §1

LOC_OS01G63280-cb003 = system: LOC_OS01G63280-cb003
Outline: as §1

LOC_OS01G67340-cb003 = system: LOC_OS01G67340-cb003
Outline: as §1

LOC_OS01G70970-cb002 = system: LOC_OS01G70970-cb002
Outline: as §1

LOC_OS02G07810-cb001 = system: LOC_OS02G07810-cb001
Outline: as §1

LOC_OS02G08530-cb003 = system: LOC_OS02G08530-cb003
Outline: as §1

LOC_OS02G14120-cb001 = system: LOC_OS02G14120-cb001
Outline: as §1

LOC_OS02G17970-cb001 = system: LOC_OS02G17970-cb001
Outline: as §1
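Also: purified Escherichia coli-expressed rice kinase domain construct.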

| SMILES | thermal shift delta Tm (LOC_OS01G01410-cb001) | thermal shift delta Tm (LOC_OS01G02750-cb003) | thermal shift delta Tm (LOC_OS01G10900-cb004) | thermal shift delta Tm (LOC_OS01G13800-cb001) | thermal shift delta Tm (LOC_OS01G14860-cb001) | thermal shift delta Tm (LOC_OS01G21960-cb002) | thermal shift delta Tm (LOC_OS01G39600-cb002) | thermal shift delta Tm (LOC_OS01G48390-cb002) | thermal shift delta Tm (LOC_OS01G51400-cb002) | thermal shift delta Tm (LOC_OS01G52050-cb004) | thermal shift delta Tm (LOC_OS01G57100-cb003) | thermal shift delta Tm (LOC_OS01G60330-cb001) | thermal shift delta Tm (LOC_OS01G60700-cb002) | thermal shift delta Tm (LOC_OS01G63280-cb003) | thermal shift delta Tm (LOC_OS01G67340-cb003) | thermal shift delta Tm (LOC_OS01G70970-cb002) | thermal shift delta Tm (LOC_OS02G07810-cb001) | thermal shift delta Tm (LOC_OS02G08530-cb003) | thermal shift delta Tm (LOC_OS02G14120-cb001) | thermal shift delta Tm (LOC_OS02G17970-cb001) |
| --- | --- | --- | --- | --- | --- | --- | --- | --- | --- | --- | --- | --- | --- | --- | --- | --- | --- | --- | --- | --- |
| O=C(Nc1cnn2ccc(N3CCC[C@@H]3c3cc(F)ccc3F)nc12)N1CC[C@H](O)C1 [Larotrectinib (LOXO-101) sulfate] | -0.1 °C | 0.5 °C | 0.8 °C | 0.17 °C | 0.39 °C | 0.24 °C | -0.28 °C | 1.09 °C | -0.18 °C | 0.04 °C | 1.19 °C | 0.93 °C | 0.28 °C | -0.24 °C | 0.23 °C | 0.22 °C | 0.18 °C | 0.6 °C | 3.12 °C | 0.72 °C |
| CC(C)(C#N)c1ccc(N2C(=O)OCc3cnc4ccc(-c5cnc6ccccc6c5)cc4c32)cc1 | 0.56 °C | 1.19 °C | 0.21 °C | 0.42 °C | 0.26 °C | 0.66 °C | 0.12 °C | 0.59 °C | 0.65 °C | 0.6 °C | 1.9 °C | 0.57 °C | 1.49 °C | 0.63 °C | 0.63 °C | 0.56 °C | 0.18 °C | 0.94 °C | 1.27 °C | 0.63 °C |
| COc1cc(C(=O)N2CCC(N3CCN(C)CC3)CC2)ccc1Nc1ncc2c(n1)N(C)c1ccccc1C(=O)N2C | 0.19 °C | 0.47 °C | 2.12 °C | 0.41 °C | -0.08 °C | -0.12 °C | -0.15 °C | 0.42 °C | -0.06 °C | -0.4 °C | 0.21 °C | 0.56 °C | 0.5 °C | -0.2 °C | 0.17 °C | 0.15 °C | 0.46 °C | 1.92 °C | 1.72 °C | 0.35 °C |
| C[C@H](NC(=O)c1c(N)nn2cccnc12)c1cc2cccc(C#Cc3cnn(C)c3)c2c(=O)n1-c1ccccc1 | -0.14 °C | 1.49 °C | -0.2 °C | 0 °C | 0.51 °C | 0.17 °C | 0.28 °C | 0.19 °C | 0.28 °C | 2.08 °C | 1.25 °C | 0.23 °C | -0.49 °C | 0 °C | 0.21 °C | 0.36 °C | -0.71 °C | 0.78 °C | 0.56 °C | 0.54 °C |
| C#Cc1cccc(Nc2ncnc3cc4c(cc23)OCCOCCOCCO4)c1 [Icotinib] | -0.52 °C | 0.8 °C | 0.96 °C | 0.01 °C | 0.16 °C | 0.74 °C | 2.84 °C | 2.19 °C | 0.45 °C | 0.36 °C | 2.43 °C | 0.51 °C | 1.16 °C | 0.89 °C | 0.11 °C | 0.61 °C | 0.45 °C | 1.31 °C | 2.16 °C | 1.61 °C |
| CCN(CC)CCCC(C)Nc1nc(C)cc(Nc2ccc3nc(C)cc(N)c3c2)n1 (stereo not given) | 1.12 °C | 1.02 °C | -0.35 °C | -0.26 °C | 0.18 °C | 0.15 °C | 0.28 °C | 1.07 °C | 0.05 °C | 0.12 °C | 1.43 °C | 0.65 °C | 0.91 °C | 0.28 °C | 0.08 °C | 0.16 °C | -0.06 °C | 0.57 °C | 0.93 °C | 0.8 °C |
| CCNC(=O)Nc1ccc(-c2nc3c(c(N4CCOC[C@@H]4C)n2)CCN(C2COC2)C3)cc1 | 0.46 °C | 0.52 °C | 0.25 °C | 0.66 °C | 0.02 °C | 0.43 °C | -0.29 °C | 0.42 °C | -0.02 °C | 0.23 °C | 1.02 °C | 0.52 °C | 0.42 °C | 0.65 °C | 0.16 °C | 0.23 °C | 0.04 °C | 0.71 °C | -0.29 °C | -0.11 °C |
| COc1cc(OC)cc(N(CCNC(C)C)c2ccc3ncc(-c4cnn(C)c4)nc3c2)c1 | 0.55 °C | 1.27 °C | 0.16 °C | 0.03 °C | 0.57 °C | 0.2 °C | 1.11 °C | 2.48 °C | 0.26 °C | 2.05 °C | 1.85 °C | 0.09 °C | 0.12 °C | 0.43 °C | 0.07 °C | 0.6 °C | -0.54 °C | 0.61 °C | 2.34 °C | -0.45 °C |
| CCCNC(=O)Nc1ccc(Oc2ncnc3cc(OC)c(OC)cc23)cc1Cl | 0.04 °C | 0.33 °C | -0.21 °C | -0.35 °C | -0.27 °C | 0.37 °C | 0.76 °C | 0.53 °C | -0.13 °C | 1.02 °C | 0.3 °C | 0.97 °C | -0.2 °C | 0.14 °C | -0.13 °C | -0.25 °C | 0.93 °C | 1.15 °C | -0.1 °C | 0.04 °C |
| Oc1ccc(Nc2nc(-c3ccc(Cl)cc3)cs2)cc1 | 1.11 °C | 3.1 °C | 0.5 °C | 0.46 °C | 1.41 °C | -0.09 °C | 4.96 °C | 1.3 °C | 1.51 °C | 3.09 °C | -1.22 °C | 2.57 °C | -0.25 °C | 3.13 °C | 0.86 °C | 1.06 °C | 0.81 °C | -0.94 °C | 0.14 °C | -0.04 °C |
| O=C(O)c1ccc2c(c1)nc(Nc1cccc(Cl)c1)c1ccncc12 [Silmitasertib (CX-4945)] | 0.84 °C | 2.8 °C | 1.54 °C | 0.77 °C | 2.7 °C | 2.28 °C | 6.15 °C | 0.06 °C | 0.3 °C | 2.54 °C | 2.46 °C | 4.93 °C | 1.42 °C | 1.39 °C | 0.58 °C | 0.36 °C | 0.97 °C | 1.24 °C | 2.72 °C | 1.95 °C |
| C#Cc1cccc(Nc2ncnc3cc(OC)c(OCCCCCCC(=O)NO)cc23)c1 | 0.66 °C | 0.59 °C | 0.97 °C | 0.44 °C | 0.54 °C | 0.53 °C | 1.06 °C | 1.12 °C | 0.13 °C | 0.41 °C | 0.24 °C | 0.19 °C | 0.52 °C | 0.06 °C | -0.47 °C | 0.22 °C | 0.79 °C | 0.57 °C | 1.05 °C | 0.31 °C |
